# INS promoter inh: inhibitors of insulin promoter-driven GFP, primary screen, imaging, TRM-6 cells (human fetal islet line), eGFP reporter, cell count. reporter expression induced with tamoxifen. inhibition, % at 2 µM. 130,000 compounds, 0.9% hits;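 active = inhibition above the mean plus 3 SD, with well images judged a real hit on visual review, cut at about 60% in these data, passing the limit was not always enough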
# Insulin prom up: insulin promoter activators in MIN6 cells, imaging, high-content screening, mouse beta cells; MIN6 insulin promoter-GFP reporter; hits give high values; z-score at 5 µM; 190,000 compounds, 0.3% hits; AID 1625, 2009;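 active = z-score above 3 at 5 µM with at least 500 cells counted in the well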
# HSV augment: enhancers of HSV replication in host cells, fold increase, host cell viability. maximum fold increase. HSV replication augmentation in cells. 220,000 compounds, 0.005% hits; in the data active = maximum fold increase above about 1.5; tested in PC3 cells
# HMGR II inh: inhibitors of E. faecalis class II HMGR, primary screen, biochemical, Enterococcus faecalis; HMG-CoA reductase (Enterococcus faecalis, mvaE); purified E. faecalis HMGR, NADPH absorbance 340 nm kinetic; inhibition, % at 10 µM; 190,000 compounds, 0.41% hits;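 active = inhibition above a set limit, the median over all tested compounds plus 3 SD, cut at about 9.5% in these data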;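 also: enzyme runs in reverse so mevalonate oxidation gives rising NADPH absorbance; 0% = complete reaction with DMSO and 100% = background rate lacking mevalonate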
# An asterisk follows results filed as active; i = inactive; ? = inconclusive; . = no result given. Sampled rows, rich in hits. Any-hit rate of the full collection: about 1.1%.
SMILES,INS promoter inh,Insulin prom up,HSV augment,HMGR II inh
O=C(O)CCCN1C(=O)C2C3CC(C2C1=O)C1C(c2ccccc2)c2sc(=O)n(-c4ccccc4)c2SC31 (centres undefined),.,-0.15,i,-5.6
Cc1cccc(S(=O)(=O)Nc2ccc(-c3cn4ccccc4n3)cc2)c1,.,0.23,i,14.1*
O=C(c1ccc2c(c1)[nH]c(=S)n1c3ccccc3nc21)N1CCN(c2ncccn2)CC1,34.2,-0.01,i,2.6
O=C(Oc1cccnc1)c1ccccc1[N+](=O)[O-],?,0.65,.,-5.9
O=C(CSc1nnnn1Cc1ccccc1)c1ccccc1F,92.6*,-0.54,i,3.9
CC(=O)c1ccc(Nc2nc(=O)c3cccnc3s2)cc1,79.3*,0.24,.,-0.7
O=c1c2c(nc3nc(Cc4ccccc4)[nH]n13)CCC2,92.3*,.,i,-0.5
COc1ccccc1Cn1c(=O)c2ccccc2n2c(SCc3csc(C)n3)nnc12,.,0.28,i,-0.9
CCc1cc2c(CN3CCN(CCO)CC3)cc(=O)oc2cc1O,-300.0,3.59*,i,3.4
Cc1nc2nc3c(c(=O)n2[nH]1)CCC3,18.8,-0.91,i,-4.8
CCN1CCC(CNCc2cn(-c3ccc(OC)cc3)nc2-c2ccccc2Cl)C1 (centres undefined),.,-0.6,i,-4.2
Cc1c(C(=O)O)cccc1-c1ccc(/C=C2/NC(=O)N(c3ccccc3)C2=O)o1,.,3.88*,i,2.7
CCN(CC)c1ccc(/C=C/c2cc(-c3ccccc3)c3ccccc3n2)cc1,.,15.3*,?,.
N#C/C(=C\c1c(Cl)cccc1Cl)c1nc2ccccc2[nH]1,.,0.61,i,.
CCOc1ccc2[nH]c(=O)c(CN(CCc3ccccc3)C(=O)N3CCCC3)cc2c1,-20.0,0.03,i,-1.3
Cc1cc(C)cc(C(=O)Nc2ccc(NC(=O)Cc3ccccc3)cc2)c1,.,-1.31,i,0.8
O=C1/C(=C/C=C/c2ccco2)SC(=S)N1c1ccc(O)cc1,.,-1.4,?,.
O=C(CNC1CCN(Cc2ccccc2)CC1)Nc1ccc(S(=O)(=O)N2CCCCC2)cc1,.,-0.16,i,.
CCCn1c(CCc2ccccc2)nnc1SCC(=O)N1CCOCC1,78.1*,0.23,i,-10.2
CNC(=S)NNC(=O)c1cc(C(C)(C)C)nn1Cc1ccc(F)cc1,.,-1.08,i,.
N#Cc1cnc(NOCc2ccc(Cl)cc2)nc1,11.1,-0.45,i,9.6*
O=C(Oc1ccccc1O)c1cccc2ccccc12,.,-0.81,i,17.6*
COc1ccccc1NC(=S)NCc1ccc2c(c1)cc(C)n2C,33.3,-1.59,i,2.2
CCC(C)(C(=O)NC1CCCC1)N(C(=O)CNC(C)=O)c1ccccc1 (centres undefined),.,3.46*,i,3.3
CCOc1ccc(S(=O)(=O)N2CCCC2)cc1,9.9,.,i,-5.2
SMILES,INS promoter inh,Insulin prom up,HSV augment,HMGR II inh
CCCCNC(=O)Nc1ccccc1C(=O)NCCC,35.3,0.11,i,0.3
O=C(NNC(=O)C(c1ccccc1)c1ccccc1)c1cccs1,62.5,0.21,i,-3.3
N#C/C(=C/c1cccs1)c1nc2ccccc2[nH]1,75.0*,-0.2,i,3.0
Cc1cccc(NC(=O)/C=C/c2ccc([N+](=O)[O-])s2)c1,.,.,.,-4.7
CCCCn1nc(C(=O)Oc2ccc3c(C)cc(=O)oc3c2)c2ccccc2c1=O,.,0,i,-2.2
COC(CNC(=O)c1ccc(Cn2c(=S)[nH]c3cc4c(cc3c2=O)OCO4)cc1)OC,13.3,3.48*,i,-1.2
Cc1sc2ncnc(SCC(=O)NC(C)C(C)C)c2c1C (centres undefined),.,0.08,i,-0.4
O=S(=O)(Nc1ccc(-c2cn3ccccc3n2)cc1)c1ccccc1,.,-0.13,i,.
O=C(c1cc2cc([N+](=O)[O-])ccc2oc1=O)N1CCN(C2CCCCC2)CC1,.,1.37,i,9.7*
CC1CCCCN1C(=S)NCCc1ccccc1 (centres undefined),.,0.15,i,-0.6
COC(=O)C1=C(C)N=C2SC(C#N)=C(N)N2C1c1cccc(OC)c1 (centres undefined),100.0*,0.01,i,-2.8
COc1ccc(-c2nc(N3CCCC3)[nH]c(=O)c2C#N)cc1,0.0,.,i,-2.2
COC(=O)c1cc2occc2n1Cc1c(F)cccc1Cl,.,3.08*,i,1.7
Brc1ccc(-c2cnco2)cc1,.,0.73,i,-3.6
CCN(CC)S(=O)(=O)c1cccc(-c2nnc(SCc3nc4ccccc4s3)o2)c1,86.7*,.,i,2.7

# Screens from PubChem BioAssay.
